This passage reports growth results from PubChem BioAssay (NCI).

This is part of a sample that, as a whole, favours compounds with a hit. Of some 83,000 tested, about 20% had one in any assay.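 Each cell line was grown in a 96-well plate and treated with one concentration of compound for 48 hours. Values below 10 were considered active.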 Values without a mark were called inactive. Activity calls are given as the source filed them.

The assay relates to HL-60(TB) leukemia. In words: NCI-60 one-dose screen, 48 h (100 = growth as untreated, 0 = no growth, -100 = all killed). The following applies: 10 µM unless noted.
As to `COC1=C(OC)C(=O)C(SC/C=C(\C)CCCC(C)CCCC(C)CCCC(C)C)=CC1=O` (centres undefined), the growth is -36.3% (active).

`COc1cc(C2=N/C(=C\c3cc4ccccc4nc3Oc3ccccc3)C(=O)N2C(=N)N)cc(OC)c1OC`: the growth was 77.2%. As for `C/C(=N\OC(=O)Nc1ccccc1)c1ccccc1`, the figure is 119%; as for `O=c1oc2c([nH]c3ccc4ccccc4c32)c2ccccc12`, 129%.
